# Peg3 promoter: inhibitors of Peg3 promoter. hit rate 1.7% among 360,000. HeLa PEG-Prom luciferase reporter, luminescence, overnight. inhibition, % at 20 µM. AID 588405;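 active = inhibition of at least 50% at 20 µM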
# HIF-2a block: HIF-2a inhibition; hit rate 0.72% among 360,000; inhibition, % at 18.8 µM; AID 624352; 786-0 RCC cells HIF-2a reporter, luciferase luminescence, overnight;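 active = inhibition of the luminescence signal of 40% or more relative to plate controls, in a single-dose primary screen at 18.75 µM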
# MITF TRPM1 inh: inhibitors of MITF-driven TRPM1 promoter in melanoma cells. SK-MEL-5 TRPM1 promoter luciferase, 24 h. inhibition, % at 12.5 µM. hit rate 0.83% among 330,000. AID 488899;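 active = mean inhibition across replicates of 60% or more, whatever share of single replicates reaches that level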
# KKLEB cytotox: CF airway cell cytotoxicity counter-screen. KKLEB CF airway cells viability, ATPlite luminescence, overnight; stronger effect = lower value; cells stimulated with P. aeruginosa culture filtrate. activity change (cytotoxicity), % at 5 µM. hit rate 0.36% among 360,000. AID 602141;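 active = corrected activity change at or below -50% at 5 µM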
# CF NFkB block: inhibitors of cystic fibrosis induced NF-kB; inhibition, % at 5 µM; KKLEB NF-kB-GFP reporter, PAF-induced, GFP fluorescence overnight; hit rate 0.86% among 360,000;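 active = at least 50% inhibition at 5 µM, scaled per plate between neutral and stimulator controls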;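 also: PAF is a Pseudomonas aeruginosa culture filtrate used as stimulus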
# LMP1 NFkB inh: Epstein-Barr LMP1 NF-kappaB reporter inhibition; LMP1-induced NF-kappaB luciferase reporter cells, luminescence; inhibition, % at 12.5 µM; hit rate 0.69% among 350,000; in the data active = inhibition above about 41%
# CF NFkB conf: confirmation of cystic fibrosis induced NF-kB inhibitors; hit rate 64% among 1,300; shares compounds with CF NFkB block; KKLEB CF airway cells, PAF-induced NF-kB-GFP fluorescence, overnight; inhibition, % at 5 µM; AID 602472; in the data active = inhibition above about 40%;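 also: stimulus PAF is a Pseudomonas aeruginosa filtrate and not platelet activating factor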
# Hits are given with their value; - = inactive; . = no result given. This is a sample that favours compounds with a hit; in the whole collection about 3% have one here.
SMILES,Peg3 promoter,HIF-2a block,MITF TRPM1 inh,KKLEB cytotox,CF NFkB block,LMP1 NFkB inh,CF NFkB conf
CCOC(=O)c1sc(NC(=O)c2ccc(CC)s2)nc1C,-,-,-,-,-,-,.
CN(C)CCN1CCN(C(c2ccnc3ccccc23)c2nnnn2-c2ccc3c(c2)OCCO3)CC1 (configuration not stated),.,-,.,.,.,.,.
CC(C)C1C(=O)N(Cc2cn(CCC3OCCO3)nn2)CCS(=O)(=O)N1Cc1ccc(-c2ccccc2Cl)cc1 (configuration not stated),-,-,.,-,-,.,.
CC(=O)c1c(C)n(-c2ccccc2)c2ccc(O)cc12,-,-,-,-,59.4,-,72.3
NC1(C(=O)O)CSSC1,82.2,-,64.6,-,61.8,-,57.2
Cc1cc(NC(=O)c2ccc3c(c2)OCCO3)ccc1NC(=O)c1cc2ccccc2o1,-,-,-,-,-,-,.
COC(=O)C(C)(C(=O)OC)c1ccc([N+](=O)[O-])cn1,-,-,-,-,-,-,.
Cc1ccc(Cl)cc1-c1cc(C(=O)NCc2cc(C(F)(F)F)cc(C(F)(F)F)c2)[nH]n1,-,-,.,-,58.6,.,62.9
Nc1c(Cl)c(Cl)nc(C(=O)N/N=C/c2cccnc2)c1Cl,-,-,.,-,51.0,.,-
O=C(Nc1ccccc1)Nc1cc(Cl)cc(Cl)c1,-,-,-,-,-,-,.
O=C(CC12CC3CC(CC(C3)C1)C2)Nc1nncs1,-,-,-,-,50.4,-,60.8
CCOc1ccc(C(C(=O)NCC2CCCO2)N(Cc2cccs2)C(=O)c2snc(C(N)=O)c2N)cc1 (configuration not stated),-,-,-,-,72.0,-,71.7
O=C(Oc1ccc(F)cc1C(=O)/C=C/c1cccs1)c1cccc([N+](=O)[O-])c1,-,-,-,-,50.4,-,59.8
COc1ccc(-c2oc3c(c2C(=O)OCCCO)C(OCCO)CCC3)cc1 (configuration not stated),.,-,.,.,.,.,.
CC(=O)c1ccc(-n2c(C)c(C(C)=O)c3cc(O)ccc32)cc1,-,-,-,-,55.6,-,66.3
CC(C)OCCCNC(=O)c1c(N)n(/N=C/c2ccccn2)c2nc3ccccc3nc12,-,-,-,-,56.4,-,-
CC1=C(C(=O)N(C(C)C)C(C)C)CC(CC(=O)NCc2ccco2)C(=O)N1Cc1ccc(F)cc1 (configuration not stated),-,-,.,-,-,.,.
CCOC(=O)[C@]12CCC=C1N(Cc1ccccc1)C(=O)[C@H](CC(=O)NCCCN1CCCC1=O)C2,.,-,.,.,.,.,.
COc1ccc(Oc2c(Cl)cnn(-c3ccc(C)cc3)c2=O)cc1,-,-,-,-,-,-,.
CC1(O)CC(c2ccc(Cl)cc2)=NN1C(=O)c1ccc(Cl)cc1 (configuration not stated),-,-,-,-,58.1,-,76.0
C[C@@H]1CN([C@@H](C)CO)C(=O)CCCn2nncc2CO[C@H]1CN(C)Cc1ccc(Cl)c(Cl)c1,-,-,.,-,-,-,.
O=C(Nc1ccc2c(c1)OCO2)c1cc(-c2ccc(O)cc2)on1,-,-,-,-,52.3,-,-
C#CCOCCOCCOCCNc1nc(N2CCN(C(=O)CCCCCCCCCCNC(=O)[C@H](CCC(=O)O)n3cc(CCCCCN)nn3)CC2)nc(N2CCN(C(=O)CCCCCCCCCCNC(=O)[C@@H]([C@H](C)O)n3cc(C)nn3)CC2)n1,-,-,-,-,-,-,.
Cc1cccc(NC(=O)Nc2ccc(C#N)cc2)n1,62.0,-,-,-,75.2,-,97.8
Cc1ccc(NC(=O)c2cc(C(=O)c3cc(Cl)ccc3O)cn(-c3ccc(C)cc3)c2=O)cc1,-,-,-,-,54.6,-,56.3
SMILES,Peg3 promoter,HIF-2a block,MITF TRPM1 inh,KKLEB cytotox,CF NFkB block,LMP1 NFkB inh,CF NFkB conf
CCCCN(CCCC)c1ncnc2nc[nH]c12,-,-,-,-,52.9,-,69.8
CCN(c1ccc(OC)cc1)c1ncnc2nc[nH]c12,-,-,-,-,66.0,-,85.8
CC(=O)c1c(C)n(-c2ccc(C)cc2C)c2ccc(O)cc12,-,-,-,-,64.8,-,68.5
O=C(Nc1ccc(N2CCN(C(=O)c3ccc(Cl)cc3)CC2)cc1)c1cccs1,-,-,-,-,-,-,.
COc1ccc(CN(CCC(c2ccc(F)cc2)C2CCOC(C)(C)C2)C(=O)c2ccco2)cc1 (configuration not stated),50.5,-,-,-,73.5,-,49.5
CC(C)c1nc(SCC(=O)N2CCCc3ccccc32)c2c(=O)n(C)c(=O)n(C)c2n1,62.7,-,.,-,64.5,-,-
CCOC(=O)[C@@H]1[C@H]2COc3ccc(Br)cc3[C@H]2N2C(=O)N(c3ccc(C)cc3)C(=O)[C@]12C,-,-,-,-,50.8,-,41.9
COc1cc2ccccc2cc1C(=O)N/N=C/c1cccs1,-,-,.,-,-,-,.
Cc1ccccc1-c1ccc2c(c1)O[C@@H](CN(C)C(=O)Nc1ccc(C(F)(F)F)cc1)[C@H](C)CN([C@@H](C)CO)S2(=O)=O,-,-,.,-,-,-,.
Nc1c(Cl)cc(N=Nc2ccccc2)cc1Cl,-,-,-,-,-,-,.
CCCC[C@@H]1Cc2[nH][nH]c(=O)c2[C@H](c2ccc(C(C)C)cc2)O1,.,-,.,.,.,.,.
COc1ccc(Nc2c3c(nc4ccccc24)CCC3)cc1,-,-,-,-,-,-,.
CCOc1ccc(-n2c(C)c(C(C)=O)c3cc(O)ccc32)cc1,-,-,-,-,57.0,-,84.1
CCOc1cc(/C=C2/C(=O)ON=C2C)cc(Br)c1O,-,-,-,-,-,-,.
CC(C)(C)c1nc(NC(=O)Nc2ccccc2)sc1Br,-,-,-,-,69.1,-,64.8
O=C(Nc1ccc(F)cc1F)C1CCCN(c2ncnc3c2nc2n3CCCCC2)C1 (configuration not stated),-,-,-,-,-,-,.
O=C(CCNC(=O)N1CC(=O)Nc2ccccc21)NCc1ccccc1,-,-,.,-,-,-,.
CC1(C(=O)NCc2ccccc2Br)CCN1C(=O)C1(c2ccc(Cl)cc2)CC1 (configuration not stated),-,-,.,-,-,.,.
Cc1onc(-c2ccccc2Cl)c1C(=O)Oc1cc(N)n(S(=O)(=O)c2ccc(F)cc2)n1,-,-,-,-,62.5,-,-
Cc1ccc(NC(=O)Nc2cccc([N+](=O)[O-])c2)cc1F,-,-,-,-,64.9,-,51.6
Cc1ccc2cc(CN(CCc3ccccc3)C(=S)NCCCN(C)C)c(=O)[nH]c2c1,-,-,-,-,-,-,.
Cc1sc2ncnc(SCC(=O)N3c4ccccc4Sc4ccc(Cl)cc43)c2c1C,-,-,-,-,-,-,.
COc1ccc(NC(=O)CCCNC(=O)c2ccc(Cl)cc2)cc1S(=O)(=O)N1CCCCC1,-,-,.,-,-,-,.
Cc1ccccc1OCC(=O)NCC(=O)N/N=C/c1ccc(Br)o1,-,-,-,-,-,-,.
Cc1cn([C@H]2C[C@H](O)[C@@H](/C=C/C(=O)NCc3ccc4c(c3)OCO4)O2)c(=O)[nH]c1=O,-,-,.,-,-,.,.
CC(C)[C@H](CO)Nc1nc(NCc2ccc(S(N)(=O)=O)cc2)c2ncn(C(C)C)c2n1,-,-,-,-,70.7,-,103.6

# Screens deposited in PubChem BioAssay by several laboratories.
